# Source: PubChem
# Sm TGR inh: blocks Schistosoma mansoni thioredoxin glutathione reductase; 360,000 tested, 3% active; Potency, µM (highest dose often 114 µM), for the others: at the top dose activity change, negative = inhibition, usual class: inhibitors; AID 485364; purified TGR, DTNB reduction, TNB absorbance 405 nm; note: potency is the fitted concentration of half-maximal effect; % is set by controls: 0 for no effect and ±100 for the full control effect; nearly all actives have a fitted effect of over 60% in size
#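 TGR 20 nM + NADPH 100 uM (dispensed conc.), cpd preinc 15 min RT; start with NADPH (500 uM addition) then DTNB (15 mM addition). Kinetic TNB absorbance, 405 nm filter. Four-parameter Hill fit across titration.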
# NS1 function inh: inhibitors of influenza NS1 protein function. Potency, µM (doses to about 46.1 µM), without a hit: at the highest dose activity, positive = more growth. 270,000 tested, 0.4% active; calls by dose curve; note: potency is the fitted concentration of half-maximal effect; actives are rising curves; nearly all actives have a fitted effect of over 50% in size
#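 Compounds were scored for reversing the slow growth caused by influenza A NS1 in S. cerevisiae, measured by optical density at 600 nm. Assay medium contained 2% galactose at pH 6.0; NS1-free yeast of the same strain were the positive control.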
# Shiga toxin inh: Shiga toxin inhibition. Vero cells, Shiga toxin protein synthesis inhibition reporter. inhibition, % at 38.7 µM. 290,000 tested, 9.2% active; in the data active = inhibition mostly above about 28%, no sharp cut-off; inactive = mostly below about 43%; note: 0% is about no effect
# Pf growth 48h: inhibits P. falciparum growth in the first generation, 48 h. Potency, µM (highest dose often 28.7 µM), inactives show at the top dose activity change, negative = inhibition, hits mostly inhibitors. 310,000 tested, 5.9% active. P. falciparum luciferase growth in erythrocytes, 48 h; note: potency is the fitted concentration of half-maximal effect; % is set by controls: 0 for no effect and ±100 for the full control effect
#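 Parasite viability was followed by luminescence of a genomically integrated firefly luciferase. Cultures held 0.1% parasitemia at 2% hematocrit (final), incubated under 5% CO2 at 37 C.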
# Pf growth 96h: P. falciparum growth inhibition at 96 hour, primary screen for plastid delayed-death inhibitors. P. falciparum luciferase reporter growth, 96 h. Potency, µM (titrated, usually from 28.7 µM), without a hit: at the highest dose activity change, negative = inhibition, most hits filed as inhibitors. 320,000 tested, 6.9% active. AID 504834; note: potency is the fitted concentration of half-maximal effect; % is set by controls: 0 for no effect and ±100 for the full control effect
#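 96 h incubation, 37 C, 5% CO2, of luciferase-reporter P. falciparum-infected RBCs (2% hematocrit, 0.05% parasitemia final) with test compounds; endpoint luminescence.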
# Cycloheximide cs: counter-screen for Shiga toxin inhibitors: cycloheximide protein synthesis inhibition. max response, %. cell reporter, cycloheximide protein synthesis inhibition counterscreen. 300,000 tested, 12% active; in the data active = max response mostly above about 13%, no sharp cut-off; inactive = mostly below about 14%; note: read at 38.3 µM for the half of the compounds with a filed dose; 0% is about no effect
# The depositor's hits bear a star; ? = inconclusive; / = not tested or not shown; [ ] = remark or other dose. The list is not random: actives were taken first. Their share in the collection is about 21%. Unless noted, calls come from the whole dose curve; as a rule, active = well fitted curve in the direction sought with a large enough effect; inconclusive = small, poorly fitted or top-dose-only effect, or another doubt; inactive = no such curve, though single readings can be large; an effect the other way counts as inactive or inconclusive.
SMILES,Sm TGR inh,NS1 function inh,Shiga toxin inh,Pf growth 48h,Pf growth 96h,Cycloheximide cs
C=CN1CCCC1=O,/,/,-10,/,/,-2
COc1cccc(NC(=O)Nc2cc(C)on2)c1,-11%,-29%,/,32%,-28%,23*
COc1ccc2cc(CN(CC3CCCO3)C(=S)Nc3ccccc3)c(=O)[nH]c2c1 (centres undefined),-12%,10%,-7,9.3µM*,?,3
CCOC(=O)c1cc(-c2ccccc2)n(CCC(=O)NC(C)CC)c1C (centres undefined),0%,-13%,-11,?,4.1µM*,-2
Cc1cccc(NC(=O)NNC(=O)c2cc3ccccc3cc2O)c1C,2%,/,-2,10%,-26%,5
O=C(Nc1ccc(Cc2ccc(NC(=O)N3CCOCC3)cc2)cc1)N1CCOCC1,2%,-6%,7,?,4.1µM*,-2
NC(=O)COC(=O)c1cc(-c2ccco2)nc2ccccc12,3.2µM*,-3%,-10,15%,40%,2
COc1cc(C=O)ccc1OCCCOc1ccccc1[N+](=O)[O-],1%,-21%,64*,39%,11%,48*
O=C(/C=C/c1ccccn1)c1cc(Cl)cc(Cl)c1O,40µM*,-42%,-5,?,?,1
O=C(Nc1cccnc1)c1ccc(-c2ccccc2)cc1,-4%,/,72*,117%,37%[1.15 µM],33*
CN1CCc2c(sc(NC(=O)Cc3ccc(F)cc3)c2C(N)=O)C1,2%,-10%,-5,18%,12%,7
COc1cc2c(cc1OC)-c1cc3ccc4c(c3c[n+]1CC2)OCO4,-15%,7%,-9,1µM*,0.15µM*,-1
COc1ccccc1[C@@H]1C(c2cccc(C)c2)=NN(c2ccccc2)[C@H]1C(=O)N1CCOC1=O,-8%,?,3,13µM*,10µM*,1
O=C(CCn1c(=O)oc2ccccc21)N(Cc1ccccc1)c1ccccc1,-10%,-5%,7,-8%,-9%,1
Cc1ccc(NC(=O)c2cc3c(s2)CCC3)cc1S(=O)(=O)N1CCOCC1,8%,4%,-10,?,/,1
Cc1ccc(O)c(N=Nc2ccc(S(=O)(=O)N3CCOCC3)cc2)c1,0%[57.1 µM],3%,15,5.2µM*,?,8
COc1ccc2nc(N/C(N)=N/C(=S)Nc3ccccc3)nc(C)c2c1,27%,/,69*,?,3%,24*
CN(C(=O)c1ccc(-c2nn(C)c(=O)c3ccccc23)cc1)C1CCCCC1,6%,-8%,12,12µM*,13%,14
CCOC(=O)CN1N=C(/C=C/c2ccc(OC)cc2)CCC1=O,16%,-3%,18,43%,34%,12
O=C(O)COc1ccc(/C=C/c2ccc3cccc([N+](=O)[O-])c3n2)cc1,-3%,6%,13,27%,-16%,-2
CC(=O)N1CC(C)Oc2ccc(S(=O)(=O)NC(CC(=O)O)c3ccccc3)cc21 (centres undefined),9%,3%,-6,29%,?,2
CC(=O)C(C)n1c(CN2CCN(C(=O)c3ccco3)CC2)nc2c1c(=O)n(C)c(=O)n2C (centres undefined),-25%,-1%,12,-11%,-7%,0
Cc1ccc(OC(=O)c2sc3ncn(C)c(=O)c3c2C)cc1,-9%,/,142*,339%,?,41*
Cc1cc(C)nc(NS(=O)(=O)c2ccc(NC(=O)CN3C(=O)c4ccccc4C3=O)cc2)n1,-1%,4%,5,8%,/,-2
Cc1ccccc1CNC(=O)c1sc2ncnc(N(C)C3CCCCC3)c2c1C,6%,/,/,/,/,/
SMILES,Sm TGR inh,NS1 function inh,Shiga toxin inh,Pf growth 48h,Pf growth 96h,Cycloheximide cs
O=C(NCCO)c1ccc2nc(Cc3cccc(Cl)c3)oc2c1,0%,7%,19,0%,30%,-1
CC(=O)OCC1=C(C(=O)O)N2C(=O)C(NC(=O)C(C)Cn3nc(C)c(Cl)c3C)C2SC1 (centres undefined),28µM*,/,-9,-20%,35%,11
Cc1cccc(C)c1-n1c(C)cc(/C=C2\NC(=O)NC2=O)c1C,?,1%,-3,12µM*,12µM*,8
C=CCNc1nc(Nc2ccc([N+](=O)[O-])cc2)nc(OC)n1,-2%,/,37,?,155%,8
COc1ccc2[nH]c(=O)c(CN(CC3CCCO3)C(=S)Nc3ccccc3)cc2c1 (centres undefined),12%,2%,-8,18%,256%,-2
COc1cc2c3c(c1OC)C1(C=CC(=O)C=C1)CC3N(C(=O)CCC(=O)O)CC2 (centres undefined),-15%,-2%,-6,2.1µM*,-26%,-3
C=CCNC(=O)/C(=C/c1cn(-c2ccccc2)nc1-c1cccc([N+](=O)[O-])c1)NC(=O)c1ccccc1,0%,11%,-7,?,4.1µM*,1
